# About 8,800 targets were measured; listed, in parts, are those with a hit and a random draw of the rest. About 0.5% of all pairs of compound and target were hits.
# How the values were obtained:
# Assay in all cases: log2 fold change, soluble protein after heating vs DMSO (PISA); higher = thermal stabilisation; K562 lysate, 10 uM; active = over 0.2 and 3.5 SD of the protein, either way, in both replicates (recomputed)
# ibrutinib = compound: C=CC(=O)N1CCC[C@@H](n2nc(-c3ccc(Oc4ccccc4)cc3)c3c(N)ncnc32)C1 [ibrutinib]
# Procedure, shortened: (§1)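 Following dounce homogenisation of K562 pellets in PBS pH 7.4 with 1 mM MgCl2, crude extract at 1 mg/mL protein was incubated for 30 min with 10 μM compound. Aliquots were then heated for 3 min over 48°C-58°C and pooled, NP-40 was added to 0.5% at 4°C, and soluble protein was recovered as the supernatant at 21,000xg for 90 min. Channel-sum-equalised TMTpro 16plex LC-MS/MS quantified this protein. Each value, from duplicates, is a log-two fold change in thermal stability relative to solvent controls.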
# [1] = compound: CC(=O)c1cnc2ccc(-c3cc(Cl)c(O)c(Cl)c3)nc2c1N[C@H]1CC[C@H](CN(C)C)CC1
# Procedure, shortened: as §1
# ralimetinib = compound: CC(C)(C)Cn1c(N)nc2ccc(-c3[nH]c(C(C)(C)C)nc3-c3ccc(F)cc3)nc21 [ralimetinib]
# Procedure, shortened: as §1
# [2] = compound: CC(C)(O)CC(=O)NCCn1ccc2ncnc(Nc3ccc(Oc4cccc(C(F)(F)F)c4)c(Cl)c3)c21
# Procedure, shortened: as §1
# [3] = compound: CC(C)C1=C2N=C(C=C(N2N=C1)NCC3=CC=CC=C3)NCCCCCCN
# Procedure, shortened: as §1
# [4] = compound: CC1=C(C(CC(=O)N1)C2=CC=C(C=C2)C(F)(F)F)C(=O)NC3=C(C=C4C(=C3)C=NN4)F
# Procedure, shortened: as §1
# [5] = compound: CC1=C(C2=C(C=C1)C(=O)C3=CC=CC=C3N2CCCN)C
# Procedure, shortened: as §1
# [6] = compound: CC1=C(C=C(C=C1)NC(=O)C2=CC(=CC=C2)C(C)(C)C#N)NC3=CC4=C(C=C3)N=CN(C4=O)C
# Procedure, shortened: as §1
# [7] = compound: CC1=C(C=C(C=C1)NC(=O)C2=CC(=CC=C2)N(C)C)NC(=O)C3=CC=C(C=C3)O
# Procedure, shortened: as §1
# [8] = compound: CC1=CC=C(C=C1)SC2=C3C=C(SC3=CN=C2)C(=O)N
# Procedure, shortened: as §1
# UniProt P57721, sequence (P57721 whole entry, looked up): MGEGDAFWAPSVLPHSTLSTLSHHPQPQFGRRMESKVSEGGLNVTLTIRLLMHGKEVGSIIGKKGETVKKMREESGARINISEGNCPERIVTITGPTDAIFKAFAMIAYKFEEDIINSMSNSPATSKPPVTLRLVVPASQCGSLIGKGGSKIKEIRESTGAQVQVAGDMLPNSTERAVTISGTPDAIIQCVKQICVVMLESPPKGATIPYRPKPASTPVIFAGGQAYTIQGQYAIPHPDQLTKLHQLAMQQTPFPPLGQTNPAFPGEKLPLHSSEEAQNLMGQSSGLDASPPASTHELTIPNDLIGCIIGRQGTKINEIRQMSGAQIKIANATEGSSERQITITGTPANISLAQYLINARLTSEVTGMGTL
# UniProt Q9UNP9, sequence (Q9UNP9 whole entry, looked up): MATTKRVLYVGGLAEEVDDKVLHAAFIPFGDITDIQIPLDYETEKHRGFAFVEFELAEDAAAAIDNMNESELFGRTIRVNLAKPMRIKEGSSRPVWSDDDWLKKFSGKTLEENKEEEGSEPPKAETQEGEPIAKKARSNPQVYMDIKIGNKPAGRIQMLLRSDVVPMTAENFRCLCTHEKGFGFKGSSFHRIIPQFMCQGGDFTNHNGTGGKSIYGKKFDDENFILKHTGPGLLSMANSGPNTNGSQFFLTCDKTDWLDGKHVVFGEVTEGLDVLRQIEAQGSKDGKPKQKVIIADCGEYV
# UniProt Q13492, sequence (Q13492 whole entry, looked up): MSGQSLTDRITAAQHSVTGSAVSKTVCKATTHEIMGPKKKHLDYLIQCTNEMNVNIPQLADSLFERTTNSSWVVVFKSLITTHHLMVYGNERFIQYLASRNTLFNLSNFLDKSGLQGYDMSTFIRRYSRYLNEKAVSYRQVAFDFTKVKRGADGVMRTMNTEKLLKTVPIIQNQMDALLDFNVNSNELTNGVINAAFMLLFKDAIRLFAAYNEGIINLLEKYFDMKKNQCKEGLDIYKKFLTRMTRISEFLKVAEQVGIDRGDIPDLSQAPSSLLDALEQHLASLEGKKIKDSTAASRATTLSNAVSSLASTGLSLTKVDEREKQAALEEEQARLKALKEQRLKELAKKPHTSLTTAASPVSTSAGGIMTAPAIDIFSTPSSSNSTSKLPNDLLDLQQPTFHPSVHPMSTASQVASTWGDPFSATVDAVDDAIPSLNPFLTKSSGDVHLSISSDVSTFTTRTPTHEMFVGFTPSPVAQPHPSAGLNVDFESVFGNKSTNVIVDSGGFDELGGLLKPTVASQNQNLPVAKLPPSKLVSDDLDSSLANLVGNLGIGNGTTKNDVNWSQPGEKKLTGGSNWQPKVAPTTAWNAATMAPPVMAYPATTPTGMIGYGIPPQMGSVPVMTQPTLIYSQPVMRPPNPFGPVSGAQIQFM
# UniProt O15530, sequence (O15530 whole entry, looked up): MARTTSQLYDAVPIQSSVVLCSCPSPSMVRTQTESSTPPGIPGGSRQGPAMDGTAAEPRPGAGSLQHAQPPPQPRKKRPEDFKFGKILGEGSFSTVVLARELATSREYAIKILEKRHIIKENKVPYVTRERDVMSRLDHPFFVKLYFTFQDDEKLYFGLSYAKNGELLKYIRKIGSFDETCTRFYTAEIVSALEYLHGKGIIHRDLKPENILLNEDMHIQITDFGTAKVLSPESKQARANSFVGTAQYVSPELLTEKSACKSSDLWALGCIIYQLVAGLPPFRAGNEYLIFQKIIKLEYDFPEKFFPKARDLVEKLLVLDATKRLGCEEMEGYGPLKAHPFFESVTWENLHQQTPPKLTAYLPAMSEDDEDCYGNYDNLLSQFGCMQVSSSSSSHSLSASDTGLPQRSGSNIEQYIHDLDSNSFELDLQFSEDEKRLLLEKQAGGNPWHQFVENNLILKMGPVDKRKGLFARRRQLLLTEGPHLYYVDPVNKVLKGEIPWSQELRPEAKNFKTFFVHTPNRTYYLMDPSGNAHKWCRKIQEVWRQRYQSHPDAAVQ
# UniProt O75569, sequence (O75569 whole entry, looked up): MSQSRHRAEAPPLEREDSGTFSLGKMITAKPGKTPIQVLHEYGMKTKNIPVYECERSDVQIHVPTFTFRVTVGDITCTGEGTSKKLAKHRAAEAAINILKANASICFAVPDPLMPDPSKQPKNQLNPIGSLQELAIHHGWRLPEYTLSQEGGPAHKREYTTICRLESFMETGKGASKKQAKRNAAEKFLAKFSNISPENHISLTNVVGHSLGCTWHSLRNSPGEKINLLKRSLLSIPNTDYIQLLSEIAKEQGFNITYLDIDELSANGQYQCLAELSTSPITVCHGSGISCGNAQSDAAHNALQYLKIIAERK
# UniProt Q10713, sequence (Q10713 whole entry, looked up): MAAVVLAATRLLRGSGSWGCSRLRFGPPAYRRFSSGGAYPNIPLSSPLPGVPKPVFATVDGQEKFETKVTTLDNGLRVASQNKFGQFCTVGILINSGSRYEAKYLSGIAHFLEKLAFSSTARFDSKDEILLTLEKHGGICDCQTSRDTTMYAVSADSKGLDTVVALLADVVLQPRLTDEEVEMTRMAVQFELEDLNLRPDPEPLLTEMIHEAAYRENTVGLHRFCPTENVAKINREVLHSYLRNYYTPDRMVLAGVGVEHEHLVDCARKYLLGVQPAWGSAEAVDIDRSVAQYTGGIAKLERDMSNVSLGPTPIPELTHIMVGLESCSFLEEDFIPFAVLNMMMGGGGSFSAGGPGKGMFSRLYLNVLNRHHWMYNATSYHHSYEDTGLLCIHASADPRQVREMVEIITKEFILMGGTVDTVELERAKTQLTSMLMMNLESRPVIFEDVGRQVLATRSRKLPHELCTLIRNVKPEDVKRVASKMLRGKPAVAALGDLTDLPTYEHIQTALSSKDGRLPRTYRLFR
# UniProt Q9NY27, sequence (Q9NY27 whole entry, looked up): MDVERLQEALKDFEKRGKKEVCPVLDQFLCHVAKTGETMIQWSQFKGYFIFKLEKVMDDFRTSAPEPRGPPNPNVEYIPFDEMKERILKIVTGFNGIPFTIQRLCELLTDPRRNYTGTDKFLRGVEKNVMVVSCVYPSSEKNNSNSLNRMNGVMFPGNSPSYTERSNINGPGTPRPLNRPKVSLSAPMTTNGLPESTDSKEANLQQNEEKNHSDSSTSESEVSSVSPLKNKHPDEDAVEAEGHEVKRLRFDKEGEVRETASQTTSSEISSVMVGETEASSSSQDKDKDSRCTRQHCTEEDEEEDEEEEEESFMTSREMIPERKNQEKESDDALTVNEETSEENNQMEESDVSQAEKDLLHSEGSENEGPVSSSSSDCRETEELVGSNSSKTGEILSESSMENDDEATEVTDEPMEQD
# UniProt Q15366, sequence (Q15366 whole entry, looked up): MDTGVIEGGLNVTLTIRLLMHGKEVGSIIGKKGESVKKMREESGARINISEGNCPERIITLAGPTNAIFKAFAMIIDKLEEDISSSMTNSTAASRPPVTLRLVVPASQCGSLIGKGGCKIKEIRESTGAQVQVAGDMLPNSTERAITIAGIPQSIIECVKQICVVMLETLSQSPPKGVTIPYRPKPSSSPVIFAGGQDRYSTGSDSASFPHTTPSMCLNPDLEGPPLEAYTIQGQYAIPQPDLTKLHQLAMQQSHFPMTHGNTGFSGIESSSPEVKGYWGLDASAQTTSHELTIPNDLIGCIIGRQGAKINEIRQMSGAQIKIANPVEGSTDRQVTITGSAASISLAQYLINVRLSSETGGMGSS
# UniProt O14744, sequence (O14744 whole entry, looked up): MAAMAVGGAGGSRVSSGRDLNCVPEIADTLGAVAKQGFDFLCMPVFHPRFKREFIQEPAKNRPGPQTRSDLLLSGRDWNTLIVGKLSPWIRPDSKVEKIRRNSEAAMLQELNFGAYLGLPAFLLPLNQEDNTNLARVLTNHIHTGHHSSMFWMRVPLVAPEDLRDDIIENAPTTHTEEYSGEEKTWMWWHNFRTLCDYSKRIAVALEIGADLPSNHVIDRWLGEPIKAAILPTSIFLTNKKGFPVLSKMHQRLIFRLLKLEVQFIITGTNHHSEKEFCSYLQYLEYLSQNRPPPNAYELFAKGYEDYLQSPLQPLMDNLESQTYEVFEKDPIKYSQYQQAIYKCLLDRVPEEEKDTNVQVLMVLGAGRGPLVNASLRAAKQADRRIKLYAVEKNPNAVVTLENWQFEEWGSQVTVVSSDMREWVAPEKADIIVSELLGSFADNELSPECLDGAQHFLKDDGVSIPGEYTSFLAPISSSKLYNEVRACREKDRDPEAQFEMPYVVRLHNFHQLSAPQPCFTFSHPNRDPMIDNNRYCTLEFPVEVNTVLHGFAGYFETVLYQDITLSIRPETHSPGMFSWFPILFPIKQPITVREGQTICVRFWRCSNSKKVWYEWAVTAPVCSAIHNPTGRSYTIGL
# UniProt P06454, sequence (P06454 whole entry, looked up): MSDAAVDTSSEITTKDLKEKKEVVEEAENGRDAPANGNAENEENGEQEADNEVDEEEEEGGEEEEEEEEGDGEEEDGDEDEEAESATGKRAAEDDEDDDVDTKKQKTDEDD
Target,log2 fold change (ibrutinib),log2 fold change [1],log2 fold change (ralimetinib),log2 fold change [2],log2 fold change [3],log2 fold change [4],log2 fold change [5],log2 fold change [6],log2 fold change [7],log2 fold change [8]
PTP4A1 (UniProt Q93096),0.011 (inactive),0.027 (inactive),0.015 (inactive),-0.071 (inactive),-0.031 (inactive),-0.113 (inactive),-0.007 (inactive),-0.012 (inactive),-0.048 (inactive),0 (inactive)
PRC1 (UniProt O43663),-0.007 (inactive),0.009 (inactive),-0.016 (inactive),0.01 (inactive),0.01 (inactive),0.039 (inactive),-0.006 (inactive),0.025 (inactive),0.021 (inactive),0.059 (inactive)
PXMP4 (UniProt Q9Y6I8),-0.022 (inactive),0 (inactive),0.012 (inactive),-0.076 (inactive),-0.18 (inactive),-0.008 (inactive),0.066 (inactive),0.234 (inactive),-0.007 (inactive),0.023 (inactive)
PTMA isoform 2 (UniProt P06454),-0.053 (inactive),–,–,–,–,–,–,–,–,–
PRPF38A (UniProt Q8NAV1),0 (inactive),-0.001 (inactive),0.01 (inactive),-0.011 (inactive),0.054 (inactive),0.027 (inactive),-0.128 (inactive),0.094 (inactive),-0.075 (inactive),0.018 (inactive)
PRKCSH (UniProt P14314),-0.008 (inactive),0.01 (inactive),0.007 (inactive),0.019 (inactive),-0.026 (inactive),-0.004 (inactive),0.047 (inactive),-0.057 (inactive),0.001 (inactive),0 (inactive)
PRPH isoform 2 (UniProt P41219),-0.099 (inactive),0.054 (inactive),0.009 (inactive),0.067 (inactive),0.074 (inactive),0.002 (inactive),0.007 (inactive),-0.064 (inactive),0.023 (inactive),-0.011 (inactive)
PMPCA (UniProt Q10713),-0.052 (inactive),-0.023 (inactive),0.006 (inactive),-0.038 (inactive),-0.047 (inactive),-0.043 (inactive),-0.041 (inactive),0.033 (inactive),-0.036 (inactive),0.015 (inactive)
PTGR2 (UniProt Q8N8N7),-0.006 (inactive),0.026 (inactive),0.019 (inactive),0.068 (inactive),-0.042 (inactive),-0.011 (inactive),-0.024 (inactive),0.006 (inactive),0.037 (inactive),0.029 (inactive)
PRADC1 (UniProt Q9BSG0),0.026 (inactive),-0.395 (inactive),-0.023 (inactive),0.041 (inactive),-0.125 (inactive),0.026 (inactive),-0.009 (inactive),0.072 (inactive),0.008 (inactive),-0.023 (inactive)
PUF60 (UniProt Q9UHX1),0.011 (inactive),-0.004 (inactive),-0.034 (inactive),0.013 (inactive),0.018 (inactive),-0.02 (inactive),0.009 (inactive),-0.003 (inactive),-0.001 (inactive),0.004 (inactive)
PPP4R2 (UniProt Q9NY27),-0.012 (inactive),-0.007 (inactive),-0.015 (inactive),-0.058 (inactive),0.003 (inactive),0 (inactive),0 (inactive),-0.007 (inactive),0.003 (inactive),-0.019 (inactive)
PDE2A (UniProt O00408),-0.008 (inactive),-0.148 (inactive),-0.202 (inactive),-0.107 (inactive),-0.045 (inactive),-0.018 (inactive),0.025 (inactive),-0.038 (inactive),0.01 (inactive),-0.11 (inactive)
PDF (UniProt Q9HBH1),0.054 (inactive),0.016 (inactive),-0.014 (inactive),0.066 (inactive),0.001 (inactive),0.01 (inactive),0.07 (inactive),0.048 (inactive),-0.018 (inactive),0.059 (inactive)
PDPK1 (UniProt O15530),0.026 (inactive),0.236 (inactive),0.067 (inactive),-0.075 (inactive),0.021 (inactive),0.163 (inactive),-0.034 (inactive),-0.056 (inactive),-0.006 (inactive),-0.021 (inactive)
PHGDH (UniProt O43175),0.03 (inactive),0.021 (inactive),0.013 (inactive),0.028 (inactive),0.012 (inactive),-0.003 (inactive),0.013 (inactive),-0.004 (inactive),-0.012 (inactive),0.029 (inactive)
PCYT1B (UniProt Q9Y5K3),-0.051 (inactive),-0.007 (inactive),0.003 (inactive),0.013 (inactive),-0.042 (inactive),-0.039 (inactive),-0.03 (inactive),0.016 (inactive),-0.002 (inactive),0.026 (inactive)
PCBP2 isoform 8 (UniProt Q15366),0.15 (inactive),0.003 (inactive),-0.003 (inactive),-0.041 (inactive),-0.005 (inactive),-0.011 (inactive),-0.007 (inactive),0.071 (inactive),-0.05 (inactive),-0.043 (inactive)
PLEKHF1 (UniProt Q96S99),-0.004 (inactive),0.015 (inactive),0.053 (inactive),-0.042 (inactive),0.002 (inactive),-0.069 (inactive),-0.025 (inactive),-0.002 (inactive),-0.017 (inactive),0.015 (inactive)
PCBP3 (UniProt P57721),-0.026 (inactive),-0.007 (inactive),-0.005 (inactive),-0.021 (inactive),0 (inactive),-0.04 (inactive),-0.006 (inactive),0.053 (inactive),-0.02 (inactive),-0.028 (inactive)
PRMT5 (UniProt O14744),0.004 (inactive),-0.002 (inactive),-0.015 (inactive),0.004 (inactive),-0.004 (inactive),-0.015 (inactive),-0.008 (inactive),0.001 (inactive),-0.01 (inactive),0.022 (inactive)
PPP2CA (UniProt P67775),0.042 (inactive),0.009 (inactive),0.007 (inactive),0.083 (inactive),-0.012 (inactive),-0.017 (inactive),-0.034 (inactive),-0.047 (inactive),-0.003 (inactive),0.036 (inactive)
PRKCA (UniProt P17252),0.015 (inactive),0.366 (active),-0.012 (inactive),0.069 (inactive),0.032 (inactive),-0.015 (inactive),-0.094 (inactive),-0.002 (inactive),0.033 (inactive),-0.045 (inactive)
POLR2B (UniProt P30876),-0.011 (inactive),-0.017 (inactive),0.025 (inactive),-0.018 (inactive),0.005 (inactive),0.029 (inactive),-0.031 (inactive),-0.014 (inactive),0.028 (inactive),0.032 (inactive)
PICALM (UniProt Q13492),-0.023 (inactive),0.011 (inactive),-0.025 (inactive),-0.039 (inactive),-0.004 (inactive),-0.018 (inactive),0.004 (inactive),0.021 (inactive),-0.004 (inactive),-0.005 (inactive)
PLEKHA5 isoform 6 (UniProt Q9HAU0),0.075 (inactive),0.003 (inactive),-0.004 (inactive),-0.001 (inactive),0.069 (inactive),-0.013 (inactive),-0.033 (inactive),0.028 (inactive),0.022 (inactive),-0.036 (inactive)
PFKP (UniProt Q01813),-0.001 (inactive),0.009 (inactive),0.004 (inactive),-0.029 (inactive),0.001 (inactive),-0.015 (inactive),0.007 (inactive),0.003 (inactive),0.002 (inactive),0.062 (inactive)
PHKA1 (UniProt P46020),-0.045 (inactive),0.012 (inactive),0.03 (inactive),-0.031 (inactive),-0.053 (inactive),0.004 (inactive),-0.019 (inactive),-0.005 (inactive),0.032 (inactive),0.003 (inactive)
PPIE (UniProt Q9UNP9),-0.047 (inactive),-0.015 (inactive),-0.041 (inactive),-0.05 (inactive),-0.025 (inactive),-0.043 (inactive),0.021 (inactive),0.024 (inactive),0.034 (inactive),-0.035 (inactive)
PRKRA (UniProt O75569),-0.043 (inactive),-0.01 (inactive),0.035 (inactive),0.011 (inactive),0.013 (inactive),0.045 (inactive),-0.038 (inactive),0.002 (inactive),0.056 (inactive),0.019 (inactive)
